A selection: hits, their analogues and other compounds. The true share with any hit is near 2.1%.
TRPM1 prom inh = MITF TRPM1 promoter inhibition in SK-MEL-5 cells. inhibition, % at 12.5 µM. AID 488899. 0.83% of 330,000 active. SK-MEL-5 TRPM1 promoter luciferase, 24 h;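 active = mean inhibition across replicates of 60% or more, whatever share of single replicates reaches that level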
PAX8 inh HTS = inhibitors of PAX8 transcriptional activity in RMG-I cells; RMG-I TPO-luciferase reporter, SteadyGlo, 24 h; inhibition, % at 12.6 µM; 1.2% of 360,000 active; AID 652154;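 active = mean replicate inhibition at least 60% with every replicate also reaching 60%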;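 note: luciferase light reporting Pax8 driven TPO promoter activity; plate controls were median of neutral control wells for no effect and mitoxantrone controls for full effect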
LMP1 NFkB inh = inhibitors of Epstein-Barr LMP1-induced NF-kappaB reporter | LMP1-induced NF-kappaB luciferase reporter cells, luminescence | inhibition, % at 12.5 µM | 0.69% of 350,000 active; in the data active = inhibition above about 41%;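 note: 0% = neutral control wells and 100% = reference inhibitor control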
aSyn 5UTR inh = MLPCN primary screen, SNCA 5' untranslated region; alpha-synuclein 5'UTR reporter, inhibitor activity; 0.82% of 300,000 active; inhibition, % (tested at 7.5 µM); in the data active = inhibition above about 60%;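 note: H4 neuroglioblastoma cells stably carrying SNCA 5'UTR luciferase fusion; 0% = DMSO wells and 100% = positive control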
Shn3 3UTR inh = reduces Shn3 3'UTR luciferase signal in osteoblasts | 0.52% of 360,000 active | inhibition, % at 12.5 µM | Clone20 osteoblast Shn3 3'UTR firefly luciferase, 24 h;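 active = mean inhibition of at least 75% with every replicate also reaching 75%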;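 note: 0% = median of neutral control wells and 100% = pilot-screen positive control compound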
* = called active by the depositor; nt = no result shown.

SMILES | TRPM1 prom inh | PAX8 inh HTS | LMP1 NFkB inh | aSyn 5UTR inh | Shn3 3UTR inh
COc1cc(OC)c(NC2=CC(=O)C(=O)c3ccccc32)cc1Cl | 99* | 93* | 4 | 107* | 42
CCn1c(=N)c(C(=O)NC)cc2c(=O)n3cccc(C)c3nc21 | 7 | nt | -3 | nt | 5
COC(=O)CSC1=C(C#N)C(=O)NC(c2ccccc2)S1 (stereo not drawn) | 74* | -4 | -54 | 30 | 7
O=C(CCl)N(Cc1cc(=O)[nH]c2ccccc12)c1ccccc1 | 69* | 53 | 20 | 24 | 3
O=C(Nc1ccccn1)c1cc2ccccc2o1 | 62* | nt | 46* | 42 | -22
COC(=O)C1=C(C)N(Cc2ccccc2)C(=NCc2cccc(Cl)c2)N[C@H]1c1ccccc1 | 11 | nt | 10 | nt | 1
C[C@@H]1CN([C@H](C)CO)S(=O)(=O)c2ccc(-c3ccc(C#N)cc3)cc2O[C@@H]1CN(C)Cc1cccc(F)c1 | nt | 86* | nt | nt | nt
COc1ccc(C(=O)/C=C/C(=O)N(CC(=O)NC2CCCCC2)Cc2ccc(F)cc2)c(O)c1 | 99* | 23 | 25 | 72* | 14
CC(=O)Nc1nc2ccccc2n1CCOc1ccccc1Cl | 17 | -17 | 6 | 73* | 8
Cc1nn(CC(=O)c2ccc3c(c2)OCCO3)c(=O)c(C#N)c1C | -5 | 4 | -4 | nt | 4
COc1ccc(-c2c(-c3ccc(O)cc3O)n[nH]c2C(F)(F)F)cc1 | 28 | -6 | -10 | 4 | 17
COc1ccc(C2=Nn3c(nnc3-c3ccccc3OC)SC2)cc1OC1CCOC1 (stereo not drawn) | 63* | 68* | 24 | nt | 12
O=C(Nc1nccs1)c1cccc(NC(=O)C(F)(F)F)c1 | -44 | -27 | -1 | -86 | -43
COc1ccccc1C#Cc1ccc([C@H]2[C@@H](CO)N(C(=O)C3CCCCC3)[C@H]2C#N)cc1 | nt | 90* | nt | nt | nt
COc1ccc2nc(C)cc(SCC(=O)N/N=C/c3ccc(O)cc3O)c2c1 | 59 | 53 | 6 | 80* | 87*
Cc1cc(C)c(S(=O)(=O)N2CCN(C(=O)c3ccccc3OCc3c(C)noc3C)CC2)c(C)c1 | 7 | -111 | 46* | nt | 20
COc1ccc(C(=O)Nc2ccc3c(c2)C(=O)c2ccccc2C3=O)cc1OC | -9 | -8 | 10 | -9 | -30
COc1cccc(C(=O)Nc2ccc3c(c2)OC[C@H](C)N(CCc2ccccc2)C[C@H](C)[C@H](OC)CN(C)C3=O)c1 | nt | -15 | nt | nt | nt
O=C(C1=C(c2ccccc2)C(=O)c2ccccc2C1=O)c1ccccc1 | 64* | 78* | 90* | -17 | 93*
Cc1ccc(OCCCCN(C)Cc2ccccc2)c(Br)c1 | -7 | nt | -7 | 5 | 7
CC(=NNC(=S)Nc1cccc(Cl)c1)c1ccccn1 | 33 | 46 | 52* | nt | 84
COc1ccccc1/C=C/C(=O)c1c2c(c(C)[nH]c1=O)CCCC2 | 64* | nt | 15 | -1 | -31
COc1ccc(C(CCN(Cc2ccc(OC)c(OC)c2)C(C)=O)c2ccccc2)cc1 (stereo not drawn) | 5 | -13 | -4 | 25 | -10
CSC1=C(C#N)C(=O)NC(c2ccccc2O)S1 (stereo not drawn) | 0 | -6 | 0 | -3 | 7
Oc1ccc2ccccc2c1N=Nc1ccccn1 | 60 | nt | 63* | 75* | 95*
CCCNC(=O)c1ccc2snnc2c1 | 5 | nt | -5 | 12 | 6
Cc1ccc(NCCCn2cnc(C(=O)Nc3ccc(C)c(C)c3)n2)cc1C | 5 | 3 | -6 | nt | 6
COc1ccc(CCNC(=O)[C@@H](NC(=O)N2CCn3c2nc2ccccc23)C(C)C)cc1OC | 10 | 8 | -1 | 10 | 18

Source: PubChem BioAssay
